Hit rate of the full screen: of about 5,500 compounds, about 2,000 (36%) were called active. Not shown: some 18% with an inconclusive outcome. No stated cut-off is given here; in the data, active means normalized growth mostly below about 0.91 (no sharp cut-off); inconclusive means no clear call, values can overlap the other calls; inactive means mostly above about 0.92. Some of the results follow.
Assay: chemical genetic growth profiling, strain panel (AID 1159580);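 further: tested at 20 µM; growth read once vehicle control cultures reached saturation at 30 °C; 1 = growth at the plate median or of vehicle wells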
Conditions: S. cerevisiae deletion strains, growth OD
[1] = locus YAR019C, strain CDC15, stronger effect = lower value
[2] = locus YBL105C, strain PKC1, stronger effect = lower value
[3] = locus YBR135W, strain CKS1, stronger effect = lower value
[4] = locus YBR136W, strain MEC1, stronger effect = lower value
[5] = locus YBR160W, strain CDC28, stronger effect = lower value
[6] = locus YDL017W, strain CDC7, stronger effect = lower value
[7] = locus YDL028C, strain MPS1, stronger effect = lower value
[8] = locus YDL101C, strain DUN1, stronger effect = lower value
[9] = locus YDL108W, strain KIN28, stronger effect = lower value
[10] = locus YDL132W, strain cdc53, stronger effect = lower value
[11] = locus YDL214C, strain PRR2, stronger effect = lower value
[12] = locus YDR052C, strain DBF4, stronger effect = lower value
[13] = locus YDR054C, strain cdc34, stronger effect = lower value
[14] = locus YDR226W, strain ADK1, stronger effect = lower value
[15] = locus YDR477W, strain SNF1, stronger effect = lower value
[16] = locus YER123W, strain YCK3, stronger effect = lower value
[17] = locus YER133W, strain GLC7, stronger effect = lower value
[18] = locus YFL009W, strain cdc4, stronger effect = lower value
[19] = locus YFL029C, strain CAK1, stronger effect = lower value
[20] = locus YFR003C, strain YPI1, stronger effect = lower value
[21] = locus YFR019W, strain FAB1, stronger effect = lower value
[22] = locus YFR028C, strain CDC14, stronger effect = lower value
[23] = locus YGR040W, strain KSS1, stronger effect = lower value
[24] = locus YGR052W, strain FMP48, stronger effect = lower value
[25] = locus YGR092W, strain DBF2, stronger effect = lower value
[26] = locus YHR030C, strain SLT2, stronger effect = lower value
[27] = locus YHR079C, strain IRE1, stronger effect = lower value
[28] = locus YHR082C, strain KSP1, stronger effect = lower value
[29] = locus YHR205W, strain SCH9, stronger effect = lower value
[30] = locus YIL147C, strain SLN1, stronger effect = lower value
[31] = locus YJL095W, strain BCK1, stronger effect = lower value
[32] = locus YJL128C, strain PBS2, stronger effect = lower value
[33] = locus YJL157C, strain FAR1, stronger effect = lower value
[34] = locus YJR016C, strain ILV3, stronger effect = lower value
[35] = locus YJR066W, strain TOR1 (second series), stronger effect = lower value
[36] = locus YJR066W, strain TOR1, stronger effect = lower value
[37] = locus YKL048C, strain ELM1, stronger effect = lower value
[38] = locus YKL067W, strain YNK1, stronger effect = lower value
[39] = locus YKL101W, strain HSL1, stronger effect = lower value
[40] = locus YKL193C, strain SDS22, stronger effect = lower value
[41] = locus YKL203C, strain TOR2, stronger effect = lower value
[42] = locus YLR113W, strain HOG1, stronger effect = lower value
[43] = locus YLR133W, strain CKI1, stronger effect = lower value
[44] = locus YLR403W, strain SFP1, stronger effect = lower value
[45] = locus YML070W, strain DAK1, stronger effect = lower value
[46] = locus YMR001C, strain CDC5, stronger effect = lower value
[47] = locus YMR205C, strain PFK2 (second series), stronger effect = lower value
[48] = locus YMR277W, strain FCP1, stronger effect = lower value
[49] = locus YNL006W, strain LST8, stronger effect = lower value
[50] = locus YNL020C, strain ARK1, stronger effect = lower value
[51] = locus YNL161W, strain CBK1, stronger effect = lower value
[52] = locus YNL183C, strain NPR1, stronger effect = lower value
[53] = locus YNL207W, strain RIO2, stronger effect = lower value
[54] = locus YNL222W, strain SSU72, stronger effect = lower value
[55] = locus YNL307C, strain MCK1 (second series), stronger effect = lower value
[56] = locus YOL078W, strain AVO1, stronger effect = lower value
[57] = locus YOL136C, strain PFK27, stronger effect = lower value
[58] = locus YOR061W, strain CKA2, stronger effect = lower value
[59] = locus YOR119C, strain RIO1, stronger effect = lower value
[60] = locus YOR231W, strain MKK1, stronger effect = lower value
[61] = locus YOR329C, strain SCD5, stronger effect = lower value
[62] = locus YPL031C, strain PHO85, stronger effect = lower value
[63] = locus YPL153C, strain RAD53, stronger effect = lower value
[64] = locus YPL204W, strain HRR25, stronger effect = lower value
[65] = locus YPL209C, strain IPL1, stronger effect = lower value
[66] = locus YPL256C, strain CLN2, stronger effect = lower value
[67] = locus YPR025C, strain CCL1, stronger effect = lower value
[68] = locus YPR106W, strain ISR1, stronger effect = lower value
[69] = locus YPR111W, strain DBF20, stronger effect = lower value
[70] = strain NNK1, stronger effect = lower value
[71] = strain TSCII, stronger effect = lower value

Measured: normalized growth

N/C(CSc1ncccc1C(F)(F)F)=N/OC(=O)Nc1cccc(Cl)c1
active: [26] 0.582 | [42] 0.819 | [52] 0.384 | [66] 0.845
inactive: [1] 1 | [2] 0.995 | [3] 0.969 | [4] 0.995 | [5] 0.995 | [6] 0.996 | [7] 0.988 | [8] 0.993 | [9] 0.996 | [10] 0.98 | [11] 0.877 | [12] 1 | [13] 0.987 | [14] 0.983 | [15] 0.857 | [16] 0.724 | [17] 0.82 | [18] 0.996 | [19] 0.992 | [20] 0.995 | [21] 0.946 | [22] 0.991 | [23] 0.881 | [24] 0.793 | [25] 0.836 | [27] 0.788 | [28] 0.946 | [29] 0.875 | [30] 0.995 | [31] 0.618 | [32] 0.967 | [33] 0.94 | [34] 0.989 | [35] 0.71 | [36] 0.841 | [37] 0.977 | [38] 0.897 | [39] 0.911 | [40] 0.987 | [41] 0.93 | [43] 0.926 | [44] 0.904 | [45] 0.837 | [46] 0.994 | [47] 0.916 | [48] 0.988 | [49] 1 | [50] 0.919 | [51] 0.986 | [53] 0.988 | [54] 0.997 | [55] 0.923 | [56] 0.994 | [57] 0.916 | [58] 0.931 | [59] 0.885 | [60] 0.749 | [61] 0.986 | [62] 0.836 | [63] 0.717 | [64] 0.78 | [65] 0.99 | [67] 0.988 | [68] 0.984 | [69] 0.974 | [70] 0.99 | [71] 0.991

CCOC(=O)c1c(SC)[nH]c2c(C(F)(F)F)cccc2c1=O
inactive: locus YAL013W, strain DEP1, stronger effect = lower value 0.996 | locus YBR229C, strain ROT2, stronger effect = lower value 0.991 | [8] 0.99 | locus YDL134C, strain PPH21, stronger effect = lower value 0.959 | locus YDR150W, strain NUM1, stronger effect = lower value 0.939 | locus YEL061C, strain CIN8, stronger effect = lower value 1.02 | locus YGR078C, strain PAC10, stronger effect = lower value 0.998 | locus YGR229C, strain SMI1, stronger effect = lower value 0.989 | [26] 0.975 | locus YHR087W, strain rtc3, stronger effect = lower value 0.975 | locus YJR043C, strain POL32, stronger effect = lower value 0.982 | locus YJR075W, strain HOC1, stronger effect = lower value 0.992 | locus YKL190W, strain CNB1, stronger effect = lower value 1 | locus YLR039C, strain RIC1, stronger effect = lower value 0.917 | locus YLR058C, strain SHM2 (second series), stronger effect = lower value 1 | locus YLR085C, strain ARP6, stronger effect = lower value 0.977 | locus YLR262C, strain YPT6, stronger effect = lower value 0.997 | locus YML094W, strain GIM5, stronger effect = lower value 0.986 | locus YMR219W, strain ESC1, stronger effect = lower value 1 | locus YMR263W, strain SAP30, stronger effect = lower value 1.03 | locus YNL153C, strain GIM3, stronger effect = lower value 0.986 | locus YNL298W, strain CLA4 (second series), stronger effect = lower value 1.01 | locus YNL322C, strain KRE1, stronger effect = lower value 1 | locus YNR030W, strain Alg12, stronger effect = lower value 0.977 | locus YPL055C, strain LGE1, stronger effect = lower value 0.936 | locus YPL241C, strain CIN2, stronger effect = lower value 0.982 | locus YPR135W, strain CTF4, stronger effect = lower value 0.927

Cc1cc(C(=O)O/N=C(/N)CSc2ncccc2C(F)(F)F)no1
inactive: [1] 0.997 | [2] 0.993 | [3] 0.994 | [4] 0.992 | [5] 0.988 | [6] 0.995 | [7] 0.993 | [8] 1.01 | [9] 0.996 | [10] 0.99 | [11] 0.999 | [12] 0.998 | [13] 0.989 | [14] 0.991 | [15] 1 | [16] 1.01 | [17] 1.01 | [18] 0.999 | [19] 0.998 | [20] 0.993 | [21] 1 | [22] 0.994 | [23] 1.02 | [24] 0.995 | [25] 1.02 | [26] 0.957 | [27] 0.772 | [28] 1.17 | [29] 1 | [30] 0.991 | [31] 0.841 | [32] 0.983 | [33] 1.01 | [34] 0.997 | [35] 1 | [36] 1.14 | [37] 1.01 | [38] 0.993 | [39] 1 | [40] 0.989 | [41] 1.08 | [43] 1.01 | [44] 1.02 | [45] 0.995 | [46] 0.997 | [47] 1.02 | [48] 0.994 | [49] 0.999 | [50] 1.01 | [51] 0.996 | [52] 0.933 | [53] 0.997 | [54] 0.978 | [55] 1.01 | [56] 0.998 | [57] 1.01 | [58] 1.02 | [59] 1.04 | [60] 0.792 | [61] 0.995 | [62] 1 | [63] 0.997 | [64] 1.01 | [65] 0.992 | [67] 0.999 | [68] 0.997 | [69] 0.993 | [70] 1.01 | [71] 0.99
active: [42] 0.789 | [66] 0.824
